# In the supplement of paper PMC6555819:
# How the values were obtained:
# Test in all cases: PBM binding z-score (relative to random genomic background probes); higher = stronger binding; sequences stand for … in GC…GCGATTGACAGCGTAGAATGAAGG
# [1] = tested on: FXR:RXRa (NR concentration 270 nM, RXRa partner concentration 90 nM)
# Procedure, shortened: (§1)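 Ligand-free nuclear receptor dimers were bound for 1 h to custom Agilent 4×180K protein-binding microarrays. Detection used antibodies against each partner (one per run). Binding z-scores rest on regression-normalized fluorescence, with random background probes as the reference.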
# [2] = tested on: LXRa:RXRa (NR concentration 270 nM, RXRa partner concentration 90 nM)
# Procedure, shortened: as §1
# [3] = tested on: LXRa homodimer (NR concentration 270 nM)
# Procedure, shortened: as §1
# [4] = tested on: LXRb:RXRa (NR concentration 270 nM, RXRa partner concentration 90 nM)
# Procedure, shortened: as §1
# [5] = tested on: LXRb homodimer (NR concentration 270 nM)
# Procedure, shortened: as §1
# [6] = tested on: PPARa:RXRa (NR concentration 270 nM, RXRa partner concentration 90 nM)
# Procedure, shortened: as §1
# [7] = tested on: PPARg:RXRa (NR concentration 180 nM, RXRa partner concentration 90 nM)
# Procedure, shortened: as §1
# [8] = tested on: PPARg:RXRa 270nM:90nM, anti-RXR (NR concentration 270 nM, RXRa partner concentration 90 nM)
# Procedure, shortened: as §1
# [9] = tested on: PPARg:RXRa 30nM:10nM, anti-RXR (NR concentration 30 nM, RXRa partner concentration 10 nM)
# Procedure, shortened: as §1
# [10] = tested on: PPARg:RXRa 90nM:30nM, anti-RXR (NR concentration 90 nM, RXRa partner concentration 30 nM)
# Procedure, shortened: as §1
Sequence,PBM binding z-score [1],PBM binding z-score [2],PBM binding z-score [3],PBM binding z-score [4],PBM binding z-score [5],PBM binding z-score [6],PBM binding z-score [7],PBM binding z-score [8],PBM binding z-score [9],PBM binding z-score [10]
CCAGACAGGTGAGAAGGTAACTCTGCCTCGATTA,0.00014,0.0948,-0.229,0.114,-0.103,0.793,0.466,0.906,-0.293,0.346
ATCGAAAGATCGAAGGTGAGTATACCCACCCGAA,0.128,-0.167,-0.351,-0.103,-0.379,0.477,0.73,0.539,0.2,0.266
AGTCAAAGTTCAGGACGCGGTAACGTAAAGCACG,3.88,3.44,1.09,1.68,0.0515,3.08,4.39,4.71,1.96,3.51
ATATGTAGGTTACTTCCGGGTCATTCAGGCTATG,2.58,5.79,2,3.81,1.01,4.23,5.4,4.83,2.21,4.06
TCAGACAGGTGAAGGTAAGTCAGGTACGCAGTCG,0.571,0.454,-0.273,0.356,-0.365,0.993,0.552,2.03,4.06,2.93
CAAACTAGGTCATAGGTCAAAGTCGAGCCAACCA,7.12,5.85,3.78,5.36,1.14,7.84,12.8,10.5,11.6,12
GGTAGTTGGTCAGTAAAAGGTCACACACCGGTCG,3.14,4.29,4.91,4.07,1.47,4.34,2.7,4.44,2.46,3.81
AGAATGAGGATAAGATCAGGGAAACAGAATACAT,0.459,-0.133,-0.218,-0.0492,-0.342,-0.0848,1.2,-0.174,0.433,0.00747
TTACCACGGTGAAGGTCGTTGATCCCTCTGTAGA,1.28,1.71,0.151,1.26,-0.41,1.57,0.322,1.94,0.678,1.24
ATCTCTAGGTAAGACTCAGTTAAGTGAAGAACGC,0.573,0.359,0.508,0.191,0.75,0.00438,0.0664,-0.0342,0.242,-0.00989
ACGAGCAGGCCAAGTTTGGGTCACTCAAACAAAG,0.0598,-0.0138,-0.363,0.536,-0.887,1.33,-0.00564,0.0624,-0.543,-0.429
GGAACGAGGGCGAAGTTGATAGCATCTGTCGACG,-0.55,-0.447,-0.49,-0.637,-0.922,1.42,2.91,4.71,1.93,4.02
AATACAGGGTTATCGTAGGCCAGAGTACGCACAG,1.75,5.85,0.204,2.68,0.3,2.55,1.75,1.35,0.668,0.954
CCTTACGGGTCACTGACTGGTTATAGCATTTGGA,5.56,3.75,0.422,3.15,-0.0702,4.99,4.13,4.14,1.38,2.81
CGAACTAGGTCAGAACAGGACAGTGACGGATGAT,1.23,0.594,-0.065,0.276,-0.492,2.87,5.01,4.26,1.69,3.39
CCTCAAAGTTCAACTAAGGTAACGTAAAGCACGC,6.89,6.33,4.64,4.52,2.85,5.12,3.17,4.09,1.44,2.86
CTCGAAAGGTAGGTTGAGGTGAGTATACGGATAA,0.719,-0.128,-0.2,-0.0661,-0.508,0.424,0.0538,0.173,0.0647,0.104
CGTCCAATGTCATAGGAGGTCAGTGAAGACAGAT,3.22,4.74,1.21,2.36,0.0659,2.66,0.938,0.958,0.0922,0.565
TCATATAGGTAAAGGTGAAATTCGAACGATATGA,0.843,1.08,-0.192,1.14,0.15,3.13,4.11,4.26,4.22,4.3
CGTCAAAGTTCAACTAAGGTAACGTGAAGCACGC,7.3,6.43,4.57,3.84,1.83,5.09,4.91,5.8,2.35,4.5
TGTAAAAGTTCAAAGGTAACGTAAGTATCCACAC,6.54,6.21,4.26,4.37,1.88,5.54,6.22,6.14,3.76,5.5
CCTCGGAGGACAGAAGGTCAGCGCTGTCCGCTTT,1.68,2.01,0.184,1.17,-0.704,2.2,-0.154,1.57,-0.543,0.613
ATCGAAAGGTCGAAGAGGTGAGTATACACCGTTT,4.26,3.51,-0.1,2.49,0.443,4.09,2.38,2.8,0.698,2.03
CAAACTAGGACACAGAGGTCAAAGTCCGTGCGTA,5.53,5.78,6.08,5.13,1.79,5.73,6.63,5.99,3.64,5.73
TCAGACAGGTGAAGGTAACTCGGGTACGCAGTCG,1.07,2.93,0.00206,1.44,-0.167,1.46,0.656,2.33,3.89,3.22

Sequence,PBM binding z-score [1],PBM binding z-score [2],PBM binding z-score [3],PBM binding z-score [4],PBM binding z-score [5],PBM binding z-score [6],PBM binding z-score [7],PBM binding z-score [8],PBM binding z-score [9],PBM binding z-score [10]
TGTCAAAGTTCAAAGGTAACTTAAGTATCCACAC,7.43,6.57,4.91,5.29,1.88,5.97,9.03,7.64,5.83,7.46
CAAACTATGTCAAGAGGTCAAAGTCCGCTTCCCG,5.04,5.63,5.89,4.97,2.01,5.33,5.62,6.27,4.55,6
AGAATGAGGTTACCAAAGAGCAGGGAAACGCTTG,1.71,5.78,-0.463,2.41,-0.39,3.05,2.22,2.47,0.623,1.44
GATACAGGGTCTAGGCCAGAGTACGCGTATTGAT,-0.772,-0.631,-0.516,-0.894,-1.47,-0.516,0.629,0.0439,-0.269,-0.108
ACTAGCAGGCCAAGTTTGGGTCACTAAAACAAAG,0.0701,0.104,-0.274,0.749,-0.496,1.58,0.26,0.637,-0.145,0.427
AATACAGGGTCATCGTAGGCCAGAGCACGCACAG,7.49,6.27,2.28,4.72,1.31,5.79,6.53,6.08,3.29,4.98
TATTGTAGATCAAGCAGGTTAAGAAAGCCTGAGT,-0.385,0.0261,-0.0497,-0.0709,0.0382,0.359,-0.08,0.334,0.0668,0.218
ATATGTAGGTTATTGGGTCATTCAGTTTGCGCAT,2.82,3.05,2.1,2.62,1.34,5.16,8.04,6.41,3.93,5.9
AGAACGAGGGCAATGAGTTGGTAGCACGGGTGGC,0.301,0.0909,-0.759,-0.443,-0.642,1.18,0.956,0.772,-0.238,0.196
TCTATTAGTTGATTAGGGCAACCGTAACAGCGGA,0.375,0.299,0.215,0.508,0.657,1.05,0.178,2.01,3.91,2.77
ATATGTAGGTGAGCTGGGGTCATTCAGACTAGGC,4.23,3.62,0.762,4.15,0.598,5.85,7.13,5.75,3.65,5.74
ACTATTATTTGACTTAGGGCAACCGATACGACGC,0.71,0.925,1.54,0.685,1.46,0.557,1.15,0.779,0.924,0.948
AGAACGAGGGCAATGAGTTGATAGCTCGGGTGGC,0.0898,-0.196,-0.745,-0.286,-0.548,1.23,1.03,0.695,-0.213,0.434
CGAGACAGGTGAAAGGTAACTCAGTCTGGTACGC,0.533,0.602,-0.513,0.732,-0.851,3.47,5.43,6.27,4.23,6.7
TCTATTAGTTGAAGGGCAACCGGCGAGTCCGTTT,0.888,1.19,0.417,0.88,0.229,0.966,-0.211,2.04,3.53,2.92
TCATATGGGTAAAGGTGAAAGTCGAACGATATGA,0.574,1.13,-0.287,1.09,-0.607,3.53,5.17,5.52,4.64,5.69
ACTAGTTGGTCAGCTGAGGTCACAAACAATTCGG,2.51,2.67,2.22,3.43,0.432,3.72,1.41,2.05,0.167,1.14
TAGCCTAGGTAATGGGCCAGTATACCACGCGAAC,-0.654,-0.856,-0.526,-0.351,-0.976,-0.193,0.503,0.264,-0.0812,-0.179
TCTATTAGTTGATTGGGGCAACCGAAACAGCGGA,1.22,0.791,0.363,1.23,1.1,1.17,0.235,1.91,3.65,2.85
TCTAGCAGGCCAGAGGGTCACTGAAGAGGTACGG,0.95,1.08,-0.818,1.01,-1.1,2.79,1.69,2.79,1.92,2.4
CAAACTACGTCAAGGTCAAAGTCGGTTTGTGCCA,4.66,4.23,2.86,3.54,1.01,4.35,1.43,2.55,0.626,1.7
CGAACTAGGGCAGAACAGGACAGTGAAGGATGAT,-0.103,-0.326,-0.302,-0.521,-0.666,1.4,2.24,1.47,0.448,0.819
TATACAGGGGCAAAGGCCAGAGTACGAATGTCGA,0.799,1.07,0.0951,1.34,1.92,2.84,4.54,5.09,3.45,4.92
TCTTGCAGATCAGCAGGTTAAGAAAGCTGGCCAA,-0.157,-0.083,-0.809,-0.061,-1.04,0.615,-0.601,0.866,1.59,1.15
